Laboratory results taken from the supplement of paper PMC8975748.
Where a name gives a salt, the structure may show the parent alone. ± gives the standard deviation of the averaged measurements.

Tests used:
[1] = test system: Saccharomyces cerevisiae BY4741 SeMeCo community; assay: mean cell size (pixel area) (pixels); higher = larger cells; details: 10 µM; 24 h; SM minimal medium
In short: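 Plates of 384 wells were acoustically predosed with drug at a final 10 µM in SM medium, and 70 µl of a Saccharomyces cerevisiae BY4741 preculture diluted from OD600 = 1.0 to OD600 = 0.3 was added for 24 h. The yeast formed a four-plasmid fluorescent community in which each plasmid complements one auxotrophy and carries a fluorescent marker. Fixed cells were imaged by automated confocal microscopy and analysed in Harmony for mean cell pixel area per well. Values are means of 3 replicates. Same SeMeCo high-content imaging drug screen: Selleck FDA-approved drugs at 10 µM, 24 h in SM medium, 384-well plates, 3 replicates.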

[2] = test system: Saccharomyces cerevisiae BY4741 SeMeCo community; assay: z-score of prototroph abundance vs DMSO median; higher = larger share of this subpopulation than in DMSO controls; details: 10 µM; 24 h; SM minimal medium; subpopulation (auxotrophy): Prototroph
In short: (§1)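 Four plasmids, each restoring a single auxotrophy and encoding a distinct fluorescent protein, were carried by a Saccharomyces cerevisiae BY4741 community. After overnight growth to OD600 1.0 and dilution to 0.3, 70 µl per well was grown for 24 h in minimal SM medium on 384-well plates acoustically predosed with library drugs at 10 µM final. Following paraformaldehyde fixation, automated confocal microscopy was used, with single-auxotroph fluorescent strains defining thresholds and autofluorescence correction. Subpopulation abundance was then scored as a z-score against the vehicle-well median.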

[3] = test system: Saccharomyces cerevisiae BY4741 SeMeCo community; assay: z-score of subpopulation abundance vs DMSO median, subpopulation auxotrophic for L; higher = larger share of this subpopulation than in DMSO controls; details: 10 µM; 24 h; SM minimal medium; subpopulation (auxotrophy): L
In short: as §1

[4] = test system: Saccharomyces cerevisiae BY4741 SeMeCo community; assay: z-score of subpopulation abundance vs DMSO median, subpopulation auxotrophic for U; higher = larger share of this subpopulation than in DMSO controls; details: 10 µM; 24 h; SM minimal medium; subpopulation (auxotrophy): U
In short: as §1

[5] = test system: Saccharomyces cerevisiae BY4741 SeMeCo community; assay: z-score of subpopulation abundance vs DMSO median, subpopulation auxotrophic for H; higher = larger share of this subpopulation than in DMSO controls; details: 10 µM; 24 h; SM minimal medium; subpopulation (auxotrophy): H
In short: as §1

[6] = test system: Saccharomyces cerevisiae BY4741 SeMeCo community; assay: z-score of subpopulation abundance vs DMSO median, subpopulation auxotrophic for LU; higher = larger share of this subpopulation than in DMSO controls; details: 10 µM; 24 h; SM minimal medium; subpopulation (auxotrophy): LU
In short: as §1

[7] = test system: Saccharomyces cerevisiae BY4741 SeMeCo community; assay: z-score of subpopulation abundance vs DMSO median, subpopulation auxotrophic for HM; higher = larger share of this subpopulation than in DMSO controls; details: 10 µM; 24 h; SM minimal medium; subpopulation (auxotrophy): HM
In short: as §1

[8] = test system: Saccharomyces cerevisiae BY4741 SeMeCo community; assay: z-score of subpopulation abundance vs DMSO median, subpopulation auxotrophic for HU; higher = larger share of this subpopulation than in DMSO controls; details: 10 µM; 24 h; SM minimal medium; subpopulation (auxotrophy): HU
In short: as §1

[9] = test system: Saccharomyces cerevisiae BY4741 SeMeCo community; assay: z-score of subpopulation abundance vs DMSO median, subpopulation auxotrophic for UM; higher = larger share of this subpopulation than in DMSO controls; details: 10 µM; 24 h; SM minimal medium; subpopulation (auxotrophy): UM
In short: as §1

[10] = test system: Saccharomyces cerevisiae BY4741 SeMeCo community; assay: z-score of subpopulation abundance vs DMSO median, subpopulation auxotrophic for HL; higher = larger share of this subpopulation than in DMSO controls; details: 10 µM; 24 h; SM minimal medium; subpopulation (auxotrophy): HL
In short: as §1

[11] = test system: Saccharomyces cerevisiae BY4741 SeMeCo community; assay: z-score of subpopulation abundance vs DMSO median, subpopulation auxotrophic for HLU; higher = larger share of this subpopulation than in DMSO controls; details: 10 µM; 24 h; SM minimal medium; subpopulation (auxotrophy): HLU
In short: as §1

[12] = test system: Saccharomyces cerevisiae BY4741 SeMeCo community; assay: z-score of subpopulation abundance vs DMSO median, subpopulation auxotrophic for HLM; higher = larger share of this subpopulation than in DMSO controls; details: 10 µM; 24 h; SM minimal medium; subpopulation (auxotrophy): HLM
In short: as §1

[13] = test system: Saccharomyces cerevisiae BY4741 SeMeCo community; assay: z-score of subpopulation abundance vs DMSO median, subpopulation auxotrophic for HUM; higher = larger share of this subpopulation than in DMSO controls; details: 10 µM; 24 h; SM minimal medium; subpopulation (auxotrophy): HUM
In short: as §1

[14] = test system: Saccharomyces cerevisiae BY4741 SeMeCo community; assay: z-score of subpopulation abundance vs DMSO median, subpopulation auxotrophic for LUM; higher = larger share of this subpopulation than in DMSO controls; details: 10 µM; 24 h; SM minimal medium; subpopulation (auxotrophy): LUM
In short: as §1

[15] = test system: Saccharomyces cerevisiae BY4741 SeMeCo community; assay: z-score of subpopulation abundance vs DMSO median, subpopulation auxotrophic for LM; higher = larger share of this subpopulation than in DMSO controls; details: 10 µM; 24 h; SM minimal medium; subpopulation (auxotrophy): LM
In short: as §1

[16] = test system: Saccharomyces cerevisiae BY4741 SeMeCo community; assay: z-score of subpopulation abundance vs DMSO median, subpopulation auxotrophic for HLUM; higher = larger share of this subpopulation than in DMSO controls; details: 10 µM; 24 h; SM minimal medium; subpopulation (auxotrophy): HLUM
In short: as §1

Structure (SMILES) | mean cell size [1] | z-score of prototroph abundance [2] | z-score of subpopulation abundance [3] | z-score of subpopulation abundance [4] | z-score of subpopulation abundance [5] | z-score of subpopulation abundance [6] | z-score of subpopulation abundance [7] | z-score of subpopulation abundance [8] | z-score of subpopulation abundance [9] | z-score of subpopulation abundance [10] | z-score of subpopulation abundance [11] | z-score of subpopulation abundance [12] | z-score of subpopulation abundance [13] | z-score of subpopulation abundance [14] | z-score of subpopulation abundance [15] | z-score of subpopulation abundance [16]
CNCCCN1c2ccccc2CCc2ccccc21 [Desipramine Hydrochloride] | 12.2 ± 0.14 | -0.16 | 0.26 | -0.08 | 0.31 | -0.28 | 0.82 | -0.04 | -0.43 | 0.02 | -0.62 | -0.1 | 0.16 | -0.63 | – | –
CC1(C)S[C@@H]2[C@H](NC(=O)[C@H](N)c3ccccc3)C(=O)N2[C@H]1C(=O)OCOC(=O)[C@@H]1N2C(=O)C[C@H]2S(=O)(=O)C1(C)C [Sultamicillin Tosylate] | 12.28 ± 0.1 | -0.54 | -0.36 | 0.67 | – | -0.03 | – | – | 0.25 | 0.21 | -0.45 | -0.09 | 0.26 | -0.41 | -0.09 | -0.64
CCOC(=O)C1=C(C)NC(C)=C(C(=O)OC)C1c1cccc(Cl)c1Cl (centres undefined) [Felodipine] | 12.57 ± 0.072 | 2.53 | 1.68 | -6.72 | 3.29 | -6.85 | 4.69 | -6.8 | – | – | -3.41 | 8.73 | -5.68 | -4.09 | 4.88 | –
COC(=O)C1=C(C)NC(C)=C(C(=O)OCCN2CCN(C(c3ccccc3)c3ccccc3)CC2)C1c1cccc([N+](=O)[O-])c1 (centres undefined) [Manidipine 2HCl] | 12 ± 0.3 | -1.31 | 0.47 | -1.31 | 1.78 | -0.77 | – | 0.05 | -0.8 | 2.26 | 0.54 | 1.42 | 1.21 | 0.89 | 2.4 | 0.77
CC(C[N+](C)(C)C)OC(N)=O (centres undefined) [Bethanechol chloride] | 12.5 ± 0.12 | -0.22 | 0.42 | 0.7 | 0.23 | 0.8 | 0.07 | 0.89 | -0.21 | -0.24 | 1.45 | 0.1 | -0.33 | -0.42 | -0.56 | -0.3
CN(C)CC/C=C1/c2ccccc2Sc2ccc(Cl)cc21 [Chlorprothixene] | 12.2 ± 0.36 | 0.08 | -0.89 | 0.62 | -1 | -0.59 | -0.62 | 0.13 | 0.34 | – | -0.48 | -0.36 | -0.32 | -0.1 | 0.18 | -0.55
CN(C)CCN1C(=O)c2cccc3cc(N)cc(c23)C1=O [Amonafide] | 12.29 ± 0.1 | 0.47 | -0.4 | – | 0.02 | -0.78 | -0.01 | -0.59 | -0.24 | – | 0.2 | -0.38 | -0.09 | 0.44 | 1.08 | -0.08
CCC[C@@H]1C[C@@H](C(=O)N[C@@H]([C@H]2O[C@H](SC)[C@H](O)[C@@H](O)[C@H]2O)[C@H](C)Cl)N(C)C1 [Clindamycin HCl] | 12.61 ± 0.074 | -0.3 | 0.8 | -0.42 | -0.08 | -0.2 | 0.38 | -0.26 | 0.35 | 0.26 | -0.02 | 0.06 | -0.28 | 0.28 | 0.83 | –
COc1ccc(CN2CCN(C(c3ccc(F)cc3)c3ccc(F)cc3)CC2)c(OC)c1OC [Lomerizine 2HCl] | 12.443 ± 0.0032 | -0.1 | 0.3 | 0.28 | -0.09 | -0.08 | 0.78 | – | – | 0.04 | 0.88 | 0.32 | -0.52 | -0.31 | 0.33 | -0.64
Nc1c(CC(=O)O)cccc1C(=O)c1ccc(Br)cc1 [Bromfenac Sodium] | 12.5 ± 0.043 | -0.27 | -0.45 | 0.73 | -0.02 | -0.11 | -0.15 | 0.19 | 0.59 | -0.68 | -0.92 | -0.09 | 0.05 | 0.39 | -0.28 | 0.3
O=C1CN2Cc3c(ccc(Cl)c3Cl)N=C2N1 [Anagrelide HCl] | 12.3 ± 0.29 | 0.08 | -0.32 | -0.23 | -0.25 | -0.64 | -0.37 | – | 0.39 | 0.5 | 0.58 | 1.02 | 0.14 | – | -0.53 | –
N#CC(c1ccc(Cl)cc1)c1c(Cl)cc(-n2ncc(=O)[nH]c2=O)cc1Cl (centres undefined) [Diclazuril] | 12.52 ± 0.088 | 1.02 | -0.07 | -1.07 | -0.16 | -0.92 | – | -0.93 | -1.39 | – | -0.02 | 0.16 | -0.94 | – | -0.81 | 0.35
CC(=O)OC1CC2(C)C(CC(O)C3C4(C)CCC(O)C(C)C4CCC32C)C1=C(CCC=C(C)C)C(=O)O (centres undefined) [Fusidine] | – | -1.01 | 2.4 | -1.39 | 2.59 | 1.02 | 1.19 | 0.13 | -0.42 | – | 1.57 | 1.22 | 0.82 | 1.09 | – | 0.71
CC/C(=C(\c1ccccc1)c1ccc(OCCN(C)C)cc1)c1ccccc1 [Tamoxifen] | 11.75 ± 0.092 | -0.91 | 0.96 | -0.18 | 1.57 | 0.89 | – | 1.39 | 0.21 | 0.95 | 0.93 | – | 0.85 | 0.23 | – | 0.09
c1ccc2[nH]c(-c3cscn3)nc2c1 [Thiabendazole] | 12.3 ± 0.24 | 0.41 | – | -0.7 | – | -0.61 | -0.37 | – | -0.41 | -0.01 | -0.4 | -0.38 | 0.33 | 0.16 | 0.06 | –
